Compounds with a hit are over-represented: about 2.4% of the library has one in this group of screens.
ATXN2 expr inh = ATXN2 expression inhibition | HEK-293 ATXN2-luciferase reporter, luminescence, 24 h | Potency, µM (top dose mostly 57 µM), for the others: top-dose activity change, negative = inhibition, hits mostly inhibitors | hit rate 0.72% among 360,000 | AID 1745845; further: on the % scale 0 is the no-effect control and ±100 the full control effect; nearly all actives have a fitted effect of over 55% in size
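qHTS (up to 57 uM final) was run with 24 h compound exposure of reporter cells at 37 °C. Each well was multiplexed: SteadyGlo luminescence measured ATXN2-luciferase expression after a fluorogenic Gly-Phe-AFC viability readout (25 uM final).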
Anesthetic bind = candidate novel general anesthetic via apoferritin binding; apoferritin/1-aminoanthracene competitive binding, fluorescence; Potency, µM (top dose mostly 77.5 µM), for the others: at the top dose activity change, negative = displacement, usual class: inhibitors; hit rate 0.074% among 350,000; further: on the % scale 0 is the no-effect control and ±100 the full control effect; nearly all actives have a fitted effect of over 20% in size
Target sequence (P02791 2-175 limits assumed): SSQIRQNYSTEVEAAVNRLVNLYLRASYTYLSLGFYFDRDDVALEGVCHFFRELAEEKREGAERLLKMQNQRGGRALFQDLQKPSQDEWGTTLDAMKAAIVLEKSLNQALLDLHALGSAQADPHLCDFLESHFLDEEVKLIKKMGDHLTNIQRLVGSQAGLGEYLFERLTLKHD
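Apoferritin-based anesthetic binding model; compound displacement of fluorescent 1-AMA measured as endpoint fluorescence after 10 minutes at room temperature, scaled to free-ligand and complex controls.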
TGFb SMAD3 inh = blocks TGF-b signaling; HepG2 CAGA-GFP TGF-b/SMAD3 reporter, GFP fluorescence, 18 h; TGF-beta stimulated, 500 pg/mL final; Potency, µM (top dose mostly 46.1 µM), inactives show at the highest dose activity, negative = inhibition, usual class: inhibitors; hit rate 1.2% among 410,000; further: on the % scale 0 is the no-effect control and ±100 the full control effect; nearly all actives have a fitted effect of over 65% in size
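Per well, imaged GFP fluorescence of HEPG2 CAGA-GFP cells gives the signal; cells get compound, then TGF-beta (500 pg/mL final), 18 h at 37 degrees C; %Activity versus -TGF-beta and +DMSO controls.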
HepG2 tox-1 = counter-screen for TGF-b inhibitors: cytotoxicity in HepG2 cells; Potency, µM (series often up to 46.1 µM), inactives show at the top dose activity change, negative = cytotoxicity, usual class: cytotoxic; HepG2 CAGA-GFP viability, ATP luminescence, 18 h; AID 588856; hit rate 0.76% among 410,000
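HepG2 CAGA-GFP cells (1000/well, DMEM with 1% FBS) received compound, then TGF-beta at 500 pg/mL final, and were incubated 18 hours at 37 degrees C. Viability was read by CellTiter-Glo luminescence. Media-only wells were set as complete cell-killing and DMSO as no toxicity.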
ATXN viability = cell viability loss in ATXN counter-screen | S2 cells (HEK-293 line with an ATXN2-luciferase reporter) viability, CellTiter-Fluor protease fluorescence, 24 h | Potency, µM (series often up to 56.7 µM), most hits filed as cytotoxic | hit rate 0.49% among 400,000; further: nearly all actives have a fitted effect of over 40% in size
TGFb CAGA inh = confirmation of TGF-b signaling inhibitors in HepG2 reporter cells; HepG2 CAGA-GFP TGF-b reporter, GFP fluorescence, 18 h; cells stimulated with TGF-beta, 500 pg/mL; hit rate 63% among 1,600; shares compounds with TGFb SMAD3 inh; Potency, µM (titrated, usually from 46.1 µM), inactives show top-dose activity, negative = inhibition, usual class: inhibitors; further: on the % scale 0 is the no-effect control and ±100 the full control effect; nearly all actives have a fitted effect of over 65% in size
HepG2 tox-2 = counter-screen for TGF-b inhibitors: cytotoxicity in HepG2 cells; shares compounds with TGFb SMAD3 inh; HepG2 CAGA-GFP viability, ATP luminescence, 18 h; cells stimulated with TGF-beta, 500 pg/mL; Potency, µM (doses to about 46.1 µM), without a hit: at the highest dose activity, negative = cytotoxicity, actives largely listed as inhibitors; hit rate 27% among 1,600; further: on the % scale 0 is the no-effect control and ±100 the full control effect; nearly all actives have a fitted effect of over 70% in size
CCL64 TGFb inh = orthogonal confirmation of TGF-b inhibitors in CCL64 cells; shares compounds with TGFb SMAD3 inh; CCL64 CAGA-GFP reporter, TGF-b stimulated, GFP fluorescence, 18 h; hit rate 41% among 1,600; Potency, µM (doses to about 46.1 µM), inactives show at the top dose activity, negative = inhibition, hits mostly inhibitors; further: nearly all actives have a fitted effect of over 65% in size
COP TGFb inh = TGF-b inhibition validated with COP promoter; hit rate 3% among 1,600; shares compounds with TGFb SMAD3 inh; Potency, µM (titrated, usually from 46.1 µM), inactives show at the highest dose activity, negative = inhibition, usual class: inhibitors; AID 720537; HepG2 COP-GFP TGF-b reporter, GFP fluorescence, 18 h; cells stimulated by added recombinant TGF-beta; further: nearly all actives have a fitted effect of over 70% in size
* marks the source's active call; other numbers are inactive results; i = inactive; ? = inconclusive; . = no result given; [ ] = remark or other dose. The call rests on the fitted dose curve; in most records, active means well fitted curve in the direction sought with a large enough effect; inconclusive means small, poorly fitted or top-dose-only effect, or another doubt; inactive means no such curve, though single readings can be large; an effect the other way counts as inactive or inconclusive. Potency means the concentration at half of the fitted maximal effect.

SMILES	ATXN2 expr inh	Anesthetic bind	TGFb SMAD3 inh	HepG2 tox-1	ATXN viability	TGFb CAGA inh	HepG2 tox-2	CCL64 TGFb inh	COP TGFb inh
CCN(c1ccccc1)S(=O)(=O)c1cc(C(=O)Nc2cccc(Cl)c2)ccc1F	-38.0%	-3.5%	10µM*	-24.9%	?	9.2µM*	?	14.6µM*	57.9%
CC(C)C[C@@H](CN1CCC[C@@H]1CN1C(=S)NC[C@@H]1Cc1ccc(O)cc1)N1C[C@H](Cc2ccccc2)N(CCc2ccccc2)C1=S	?	.	15.8µM*	-5.9%	?	?	-29.9%	?	26.1%
O=C(Nc1ccc(S(=O)(=O)N2CCOCC2)cc1)c1ccc([N+](=O)[O-])o1	?	-6.2%	6.31µM*	-179.6%	?	3.26µM*	13µM*	11.6µM*	?
Cc1cc(C(=O)N2CCCc3ccccc32)ccc1[N+](=O)[O-]	-6.6%	?	1.3%	-11.3%	i	.	.	.	.
Cc1ccc(Cc2nnc3n(-c4ccccc4)nc(C(=O)c4ccccc4)n3c2=O)cc1	?	2.3%	2.0%	-14.5%	?	.	.	.	.
Cn1ncc(Br)c1NC(=O)Nc1ccccc1	.	5.3%	-0.3%	3.5%	i	.	.	.	.
Cc1nc2c(o1)C(=O)c1ccccc1C2=Nc1ccccc1	28.2µM*	.	1.26µM*	1.41µM*	.	3.66µM*	4.11µM*	5.8µM*	4.11µM*
Cc1noc(C)c1-c1ccc2ncnc(NCc3ccco3)c2c1	.	-0.3%	.	.	.	.	.	.	.
Cc1ncc2c(c1CNC(=O)/C=C/c1cccs1)CCN(C(=O)C1CC(=O)OC13CCCCC3)C2 (stereo not given)	.	.	.	.	i	.	.	.	.
CC(C)C[C@H]1CNC(=S)N1C[C@H]1CCCN1C[C@H](CC(C)C)N1C[C@H](Cc2ccc(O)cc2)N(CC2CCCCCC2)C1=S	?	.	6.31µM*	11.2µM*	22.4µM*	?	?	?	90.6%
Nc1nc2c(s1)COc1ccccc1-2	.	-13.3%	3.6%	9.0%	i	.	.	.	.
COc1ccc(-c2cc(-c3c(O)c(OC)c4occc4c3OC)[nH]n2)cc1OC	2.1%	-11.7%	7.94µM*	-28.7%	i	?	?	?	61.2%
O=C(Nc1ccncc1)C1COc2ccccc2O1 (stereo not given)	-3.6%	-1.6%	-7.8%	1.3%	i	.	.	.	.
O=C(Nc1ccc(F)cc1)Nc1csc2ccccc12	13.3%	-3.2%	14.1µM*	-26.9%	i	?	?	?	22.9%
NC(=O)c1cccc2cc3ccccc3cc12	-14.7%	305.2%	-0.1%	7.4%	.	.	.	.	.
COc1ccc(-c2csc(C(O)(c3ccccc3)C(F)(F)F)n2)cc1 (stereo not given)	?	.	?	-77.8%	?	.	.	.	.
CC(C)c1c(C(=O)N2CCCCC2c2cccnc2)cnn1-c1nccc(-c2cccs2)n1 (stereo not given)	.	.	.	.	i	.	.	.	.
CCOc1ccc(CCN2C(=S)N([C@@H](CC(C)C)CN3CCC[C@@H]3CN3C(=S)NC[C@@H]3Cc3ccccc3)C[C@@H]2Cc2ccc(O)cc2)cc1	-22.9%	.	7.94µM*	-15.7%	i	?	?	?	27.1%
CC[C@]12c3[nH]c4cc(-c5ccco5)ccc4c3CCN1C(=O)[C@@H](CC(=O)NCc1cccc(C(F)(F)F)c1)C[C@@H]2C(=O)N1CCN(C(=O)C2CC2)CC1	?	.	10µM*	-4.7%	?	14.6µM*	?	?	25.1%
CC/C=C/[C@@H](c1ccccc1)[C@H](C)C(O)CC(=O)SC(C)(C)C (stereo not given in full)	.	-2.1%	?	-32.9%	.	.	.	.	.
CCOC(=O)c1c[nH]c(=S)n(-c2ccccc2)c1=O	6.2%	.	?	3.2%	i	.	.	.	.
Cc1cccc(C2(c3cccc(C)c3)CC2C(=O)Nc2ccc([N+](=O)[O-])cc2O)c1 (stereo not given)	?	-10.8%	7.94µM*	11.2µM*	17.8µM*	6.51µM*	11.6µM*	7.31µM*	12.4%
CC(C)(C)C(=O)/C(=C/c1ccc(Cl)cc1)n1cncn1	.	-17.3%	10µM*	-115.4%	10µM*	20.6µM*	?	?	65.0%
Cc1ccccc1Nc1c(-c2cccc(O)c2)nc2ccc(Br)cn12	?	-7.0%	?	-64.9%	?	.	.	.	.
CS(=O)(=O)N1CCN(c2ccccc2NC(=O)c2ccc([N+](=O)[O-])o2)CC1	-37.2%	-11.9%	?	-26.3%	?	.	.	.	.
SMILES	ATXN2 expr inh	Anesthetic bind	TGFb SMAD3 inh	HepG2 tox-1	ATXN viability	TGFb CAGA inh	HepG2 tox-2	CCL64 TGFb inh	COP TGFb inh
CC(=O)O[C@]1(C(C)=O)CC[C@H]2[C@@H]3C=C(C)C4=CC(=O)CC[C@]4(C)[C@@H]3CC[C@@]21C	-13.4%	.	.	.	.	.	.	.	.
Oc1ccc(C[C@H]2CNC(=S)N2CC2CCCN2C[C@H](Cc2ccccc2)N2C[C@H](Cc3ccc(O)cc3)N(CC3CCCCCC3)C2=S)cc1 (stereo not given in full)	?	.	10µM*	-81.6%	?	20.6µM*	?	8.2µM*	82.1%
CN(CCO)C(=O)c1cn(C2CCN(Cc3cccc(C(F)(F)F)c3)CC2)nn1	.	.	.	.	i	.	.	.	.
Cc1ccccc1C(=O)Nc1ccc(C(=O)N2CCCC(N(C)C)c3ccccc32)cc1 (stereo not given)	-20.2%	.	.	.	?	.	.	.	.
CN(CC(=O)Nc1ccccc1Cl)C(=O)COC(=O)c1ccc([N+](=O)[O-])cc1Cl	5.7%	.	?	0.7%	i	.	.	.	.
O=C1NC(c2cccc3ccccc23)Nc2ccccc21 (stereo not given)	14.0%	.	3.55µM*	-28.7%	?	2.59µM*	?	6.51µM*	7.8%
CCc1nnc(NC(=O)c2nc(S(=O)(=O)Cc3ccccc3)ncc2Cl)s1	?	-15.7%	?	-94.9%	?	.	.	.	.

Screening data as filed in PubChem.
